Candida biofilm: kills Candida albicans biofilms. C. albicans biofilm + clotrimazole, Alamar Blue. inhibition, % at 6 µM. 85,000 tested, 0.14% active. AID 834;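 active = inhibition above 20%; inactive = inhibition below 20%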;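 also: preformed 24 hr biofilms exposed to compound for 48 hr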
PostGolgi yeast: growth inhibition of a yeast mutant, post-Golgi transport screen. inhibition, % at 10 µM. 98,000 tested, 0.9% active. post-Golgi transport phenotypic cell assay;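 also: yeast cells grown in 1536-well plates; yeast grown about 18 h at 30C before absorbance read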
EphB4 antag: EphB4-ephrin-B2 interaction antagonism; EphB4 LBD / TNYL-RAW-Alexa532 peptide, fluorescence polarization; inhibition, % at 7 µM; 97,000 tested, 0.15% active;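 active = inhibition above the screen-wide mean inhibition plus 3 SD, cut at about 15% in these data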
Target sequence (P54760 whole entry, looked up, the tested form may be a part): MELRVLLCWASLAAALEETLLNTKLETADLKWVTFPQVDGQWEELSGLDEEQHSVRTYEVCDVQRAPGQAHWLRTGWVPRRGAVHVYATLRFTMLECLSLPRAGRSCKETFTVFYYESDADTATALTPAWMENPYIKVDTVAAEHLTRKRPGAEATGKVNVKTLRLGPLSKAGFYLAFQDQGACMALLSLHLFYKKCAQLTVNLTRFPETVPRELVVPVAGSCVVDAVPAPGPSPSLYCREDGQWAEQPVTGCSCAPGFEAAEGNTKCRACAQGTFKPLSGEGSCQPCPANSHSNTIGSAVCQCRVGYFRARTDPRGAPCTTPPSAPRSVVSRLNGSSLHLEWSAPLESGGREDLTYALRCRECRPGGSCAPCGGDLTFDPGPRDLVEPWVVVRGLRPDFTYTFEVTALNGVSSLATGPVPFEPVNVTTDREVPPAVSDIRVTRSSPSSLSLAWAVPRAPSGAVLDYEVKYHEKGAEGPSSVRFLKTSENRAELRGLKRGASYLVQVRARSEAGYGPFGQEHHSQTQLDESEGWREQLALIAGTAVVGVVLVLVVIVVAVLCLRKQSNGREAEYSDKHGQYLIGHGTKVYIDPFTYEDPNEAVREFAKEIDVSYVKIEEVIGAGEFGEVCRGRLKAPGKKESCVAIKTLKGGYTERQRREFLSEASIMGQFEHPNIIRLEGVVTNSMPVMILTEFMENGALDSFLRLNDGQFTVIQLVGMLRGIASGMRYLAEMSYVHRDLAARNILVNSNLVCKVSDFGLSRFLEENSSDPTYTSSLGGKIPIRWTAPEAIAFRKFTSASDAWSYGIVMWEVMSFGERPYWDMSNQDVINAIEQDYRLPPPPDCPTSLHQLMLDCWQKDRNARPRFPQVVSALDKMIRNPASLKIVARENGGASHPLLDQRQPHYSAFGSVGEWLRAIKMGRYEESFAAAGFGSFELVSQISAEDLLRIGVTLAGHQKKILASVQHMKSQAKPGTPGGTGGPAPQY
PostGolgi ctrl: growth of the yeast control strain, post-Golgi counter-screen | efflux-deficient yeast background strain, growth absorbance A615, 16 h | inhibition, % at 10 µM | 98,000 tested, 5% active | AID 738
A number is an active result; – = inactive; · = no result shown. Only some compounds are listed: those with a hit (about 5.2% of all), similar ones and a draw of the others. Rule as the data show it, unless noted: active = inhibition above about 30%; inactive = the rest.

SMILES	Candida biofilm	PostGolgi yeast	EphB4 antag	PostGolgi ctrl
CCOC(=O)c1cnc(Nc2nc3ccccc3o2)nc1CN1CCN(C)CC1	·	–	16	–
COc1cccc(OC)c1-c1nn2c(-c3ccccc3Cl)nnc2s1	–	–	–	38
O=C(OCn1ncc(Br)c(Br)c1=O)c1c(F)cccc1F	–	57	–	–
FC(F)(F)c1cc(-c2ccco2)nc(NCc2cccnc2)n1	–	–	–	–
O=C(CN1CCN(c2ccccc2)CC1)Nc1ccc(OCc2ccccc2)cc1	–	–	–	47.7
Cc1sc(-c2ccncc2)nc1OC(=O)c1cc(Cl)cc(Cl)c1	–	–	–	32.2
COc1cccc(=O)c2c(C)oc(C)c12	–	–	–	–
O=C(O)CSc1ccc2ccccc2n1	–	–	–	–
Cc1ccc(/C(N)=N/OC(=O)c2cc(-c3ccccc3)nc3ccccc23)cc1	·	–	–	30.7
CC(=O)Nc1cccc(NC(=O)CSc2ncc(-c3ccc(Cl)cc3)n2Cc2ccco2)c1	–	–	–	37
Cc1cccc(N(CC(=O)NCc2ccc3c(c2)OCO3)C(=O)CCC(=O)Nc2ccccn2)c1	·	–	–	–
Cc1cc(N2CCN(C(=O)c3ccco3)CC2)n2nc(-c3cccc(Cl)c3)cc2n1	–	–	·	51.6
COc1ccc(Br)cc1/C=N/NC(=O)c1nc(-c2ccccc2)n2c1CCCCC2	·	–	–	36.2
CC1CCCN(C(=O)C2c3ccccc3C(=O)N3CCc4ccccc4C23)C1 (stereo not drawn)	–	–	–	–
CN(CC(=O)N1CCN(c2cccc(Cl)c2)CC1)S(=O)(=O)c1cnc[nH]1	–	·	·	·
COC(=O)c1ccc(C)c(NC(=O)CN(c2cc(OC)ccc2OC)S(C)(=O)=O)c1	–	–	–	–
COc1ccc(CNc2oc(COc3ccccc3)nc2C#N)cc1	–	–	–	–
CCOC(=O)c1nn(-c2ccc(C)cc2)cc1C(=O)c1ccccc1	·	–	–	–
O=S(=O)(c1cccc(-c2nc3ccccc3s2)c1)N1CCOCC1	–	–	–	30.4
COC(=O)NC1CCC(CC2CCC(NC(=O)OC)CC2)CC1 (stereo not drawn)	–	–	–	49
CCNC(=O)NC(=O)CSc1nc2ccccc2n1CCOC	–	–	–	–
CCN(CC)S(=O)(=O)c1ccc(NCc2ccccc2)nc1	–	–	–	38
CC(C)(C)NC(NC(=O)Cc1ccccc1)C(Cl)(Cl)Cl (stereo not drawn)	·	–	–	–
Cc1ccc(Cl)cc1NC(=O)COC(=O)C12CC3CC(CC(C3)C1)C2	–	–	–	36
CC(C)CC(=O)O/N=C1\C(=O)N(Cc2ccc(Cl)cc2)c2ccc([N+](=O)[O-])cc21	·	–	–	33
SMILES	Candida biofilm	PostGolgi yeast	EphB4 antag	PostGolgi ctrl
CSc1nsc(SC)c1NC(=O)OCC1CCCO1 (stereo not drawn)	·	–	–	–
CC1(c2ccccc2)CC(C)(C)N(C(=O)C2CCCO2)c2ccccc21 (stereo not drawn)	–	–	–	66
COc1ccc(NS(=O)(=O)c2ccc(SC)cc2)c(OC)c1	–	–	–	–
CC(C)(Oc1ccc(Br)cc1)C(=O)N1CCc2ccccc21	–	–	–	–
CC1=NNC(=O)/C1=C\c1cn(-c2ccccc2)nc1-c1ccc(Cl)cc1	·	108.6	–	98.0
O=C(NCc1ccccc1)c1ccc(OC2CSC2)cc1	–	–	–	32.1
O=C1NN=C(c2ccc(Cl)cc2)CC1c1cccc(Cl)c1 (stereo not drawn)	–	–	–	45.5
Cc1ccc(S(=O)(=O)Nc2nc3ccccc3s2)cc1	–	–	–	32.3
N#Cc1c(N)nc(SCC(=O)C23CC4CC(CC(C4)C2)C3)c(C#N)c1-c1ccc(Cl)cc1	–	–	–	–
CCc1nc(SCC(=O)N2CC(=O)Nc3ccccc32)c2c(C)c(C)sc2n1	·	–	–	–
Cc1cc(N2CCN(c3ccccc3)CC2)nc(NCc2ccccc2)n1	–	–	–	47
CCc1cc(=O)oc2cc(OCC(=O)N3CCc4ccccc43)ccc12	–	·	·	·
O=C(CSc1nc(-c2ccccc2)c(-c2ccccc2)[nH]1)NCCN1C(=O)CSC1=O	–	–	–	–
Cc1cccc(C)c1NC(=O)c1sccc1SCc1cccc(C(F)(F)F)c1	·	–	–	51.2
Cn1c(CN2CCCC2)nc2cc(NC(=O)COc3ccc(Cl)cc3)ccc21	–	–	–	33
O=C(c1cn(-c2ccccc2)nc1-c1cccs1)N1CCN(c2ccccn2)CC1	–	–	–	53.6
Cn1c(NCc2ccco2)nc2c1c(=O)n(Cc1ccc(Cl)c(Cl)c1)c(=O)n2C	–	–	–	49.1
Cc1csc(SCC(=O)NC(=O)NCc2ccccc2)n1	–	–	–	41.9
C/C(=N\OC(=O)NC(C)C)c1sc(-c2ccccc2)nc1C	·	–	–	–
Cc1ccc(Nc2nc(C)c(CCC(C)C)c(=O)[nH]2)cc1	·	–	–	–
Cc1cc(C)n2c(SCc3ccccc3Cl)nnc2n1	–	–	–	38.5
COc1ccc(-c2cc(C(F)(F)F)nc(N3CCOCC3)n2)cc1OC	–	–	–	–
CN1/C(=C/C(=O)C2CCC2)Sc2ccccc21	–	–	–	–
CC(C)(C)NC(=O)CN(C(=O)Cn1nnc(-c2ccc(Cl)cc2)n1)C1CCN(Cc2ccccc2)CC1	–	·	–	·
CCOC(=O)c1c(NC(=O)c2cccs2)sc2c1CCCC2	–	–	–	–
SMILES	Candida biofilm	PostGolgi yeast	EphB4 antag	PostGolgi ctrl
CCOc1ccc(N=C2NC(=O)S/C2=C\c2ccc(N(C)C)cc2)cc1	·	–	–	34
Cc1noc(C)c1CSc1nnc(-c2ccncc2)n1-c1ccc(Cl)c(Cl)c1	–	–	–	–
CCN(CCCNC(=O)c1c(C)cc(=O)oc1C)c1ccccc1	–	–	–	–
COc1cccc(C(=O)OCc2ccccc2C#N)c1O	–	–	–	–
CCCCn1c(=NC(=O)c2ccco2)c(C(=O)OCC)cc2c(=O)n3ccccc3nc21	–	–	–	–
CC(C)CC(c1nnnn1C(C)C)N1CCN(c2cccc(Cl)c2)CC1 (stereo not drawn)	–	–	–	73
Cc1ccccc1NS(=O)(=O)c1ccc(F)cc1	–	–	–	–
CCOc1cnc(-c2ccc(OC)cc2)o1	·	31	–	–
N#CC1=C(N)N(c2ccccc2Sc2ccccc2)C(=O)C1	–	–	·	34.8
O=C(Cn1c(C(F)(F)F)nc2ccccc21)c1ccc(F)cc1	·	–	–	–
CCCCOc1ccc(CNC(=S)N/N=C/c2ccc(OC)c(OC)c2)cc1	·	–	–	33.4
CN1CCN(c2oc(-c3ccco3)nc2S(=O)(=O)c2ccccc2)CC1	–	–	·	–
CC1=CCC(C(=O)O)(C(=O)N/N=C/c2cccs2)C(c2ccc([N+](=O)[O-])cc2)C1 (stereo not drawn)	–	–	–	65
CC1=CCC(COC(=O)Nc2ccccc2)CC1 (stereo not drawn)	–	–	–	31.2
CCOC(=O)c1c(NC(=O)CSc2nnc(CNC(=O)c3ccco3)n2C)sc2c1CCC2	–	–	–	–
Cc1ccc(C(=O)/C=C/c2c[nH]c3ccccc23)cc1	·	–	–	–
Cc1cc(Cl)cc(Br)c1OCCCN1C(=O)NC(C)(C)C1=O	–	–	–	–

Screens from PubChem BioAssay.
